Of roughly 7,900 targets only a part is listed; those with a hit were picked by preference. About 0.6% of all pairs of compound and target were hits. Values without a mark were called inactive.
How the values were obtained:
Assay in all cases: log2 fold change, soluble protein after heating vs DMSO (PISA); higher = thermal stabilisation; K562 cells, 10 uM, 30 min; active = over 0.2 and 3.5 SD of the protein, either way, in both replicates (recomputed)
[1] = compound: CS(=O)(=O)c1ccc(-c2cnc(N)c(C(=O)Nc3ccccc3)n2)cc1
Summary of the method: (§1)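 K562 cells at 2×10^6 cells/mL were treated for 30 min with 10 μM compound, and aliquots were heated for 3 min over 48°C-58°C before pooling. Extraction used PBS with 0.5% NP-40 at 4°C, and soluble protein was the supernatant after 21,000xg for 90 min, measured by TMTpro 16plex LC-MS/MS with channel sums equalised. Thermal stability values, relative to control samples and from duplicates, are log2 fold changes.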

[2] = compound: C[C@@H](Oc1cc(-c2cnn(C3CCNCC3)c2)cnc1N)c1c(Cl)ccc(F)c1Cl [crizotinib]
Summary of the method: as §1

[3] = compound: C[C@@H]1COCCN1C2=NC(=NC(=C2)C3(CC3)S(=O)(=O)C)C4=C5C=CNC5=CC=C4
Summary of the method: as §1

[4] = compound: C[C@H](C1=CC=C(C=C1)C(=O)NC2=C3C=CNC3=NC=C2)N
Summary of the method: as §1

[5] = compound: C[C@H](Nc1ncnc2nc[nH]c12)c1cc2cccc(Cl)c2c(=O)n1-c1ccccc1 [duvelisib]
Summary of the method: as §1

[6] = compound: Cc1cc(Nc2cc(CN3CCOCC3)c3nc(C)c(Cc4ccc(Cl)cc4F)n3n2)n[nH]1 [gandotinib]
Summary of the method: as §1

[7] = compound: Cc1cc(Nc2cc(N3CCN(C)CC3)nc(Sc3ccc(NC(=O)C4CC4)cc3)n2)n[nH]1 [tozasertib]
Summary of the method: as §1

[8] = compound: Cc1cc(SCc2sc(-c3ccc(C(F)(F)F)cc3)nc2C)ccc1OCC(=O)O
Summary of the method: as §1

[9] = compound: Cc1ccc(-n2nc(C(C)(C)C)cc2NC(=O)Nc2ccc(OCCN3CCOCC3)c3ccccc23)cc1 [doramapimod]
Summary of the method: as §1

[10] = compound: Cc1ccc(C(=O)N(CCCN)[C@@H](c2nc3cc(Cl)ccc3c(=O)n2Cc2ccccc2)C(C)C)cc1 [ispinesib]
Summary of the method: as §1

UniProt Q9NUN5, sequence (Q9NUN5 whole entry, looked up): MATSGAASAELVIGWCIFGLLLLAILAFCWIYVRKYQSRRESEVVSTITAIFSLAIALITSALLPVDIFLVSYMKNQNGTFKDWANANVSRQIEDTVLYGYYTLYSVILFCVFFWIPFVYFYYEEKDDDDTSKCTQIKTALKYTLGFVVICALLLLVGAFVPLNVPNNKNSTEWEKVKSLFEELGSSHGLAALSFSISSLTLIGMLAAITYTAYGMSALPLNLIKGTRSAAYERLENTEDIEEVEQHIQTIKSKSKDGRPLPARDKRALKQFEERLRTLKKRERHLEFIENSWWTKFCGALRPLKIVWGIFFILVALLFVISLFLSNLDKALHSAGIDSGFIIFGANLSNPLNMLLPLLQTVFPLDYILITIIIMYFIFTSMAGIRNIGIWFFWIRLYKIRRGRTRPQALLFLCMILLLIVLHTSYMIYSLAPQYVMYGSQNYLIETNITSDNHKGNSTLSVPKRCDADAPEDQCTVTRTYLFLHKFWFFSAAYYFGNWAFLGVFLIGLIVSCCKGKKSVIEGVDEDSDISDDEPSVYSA
UniProt Q5SW96, sequence (Q5SW96 whole entry, looked up): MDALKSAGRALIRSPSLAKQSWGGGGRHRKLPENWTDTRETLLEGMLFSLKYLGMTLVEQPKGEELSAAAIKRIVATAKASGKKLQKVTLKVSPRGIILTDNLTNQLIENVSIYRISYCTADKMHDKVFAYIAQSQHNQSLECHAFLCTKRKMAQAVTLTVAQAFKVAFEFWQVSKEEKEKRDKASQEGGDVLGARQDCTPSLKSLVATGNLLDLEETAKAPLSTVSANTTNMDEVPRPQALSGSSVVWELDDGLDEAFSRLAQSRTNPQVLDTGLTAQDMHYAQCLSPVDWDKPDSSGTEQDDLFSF
UniProt P27816, sequence (P27816 whole entry, looked up): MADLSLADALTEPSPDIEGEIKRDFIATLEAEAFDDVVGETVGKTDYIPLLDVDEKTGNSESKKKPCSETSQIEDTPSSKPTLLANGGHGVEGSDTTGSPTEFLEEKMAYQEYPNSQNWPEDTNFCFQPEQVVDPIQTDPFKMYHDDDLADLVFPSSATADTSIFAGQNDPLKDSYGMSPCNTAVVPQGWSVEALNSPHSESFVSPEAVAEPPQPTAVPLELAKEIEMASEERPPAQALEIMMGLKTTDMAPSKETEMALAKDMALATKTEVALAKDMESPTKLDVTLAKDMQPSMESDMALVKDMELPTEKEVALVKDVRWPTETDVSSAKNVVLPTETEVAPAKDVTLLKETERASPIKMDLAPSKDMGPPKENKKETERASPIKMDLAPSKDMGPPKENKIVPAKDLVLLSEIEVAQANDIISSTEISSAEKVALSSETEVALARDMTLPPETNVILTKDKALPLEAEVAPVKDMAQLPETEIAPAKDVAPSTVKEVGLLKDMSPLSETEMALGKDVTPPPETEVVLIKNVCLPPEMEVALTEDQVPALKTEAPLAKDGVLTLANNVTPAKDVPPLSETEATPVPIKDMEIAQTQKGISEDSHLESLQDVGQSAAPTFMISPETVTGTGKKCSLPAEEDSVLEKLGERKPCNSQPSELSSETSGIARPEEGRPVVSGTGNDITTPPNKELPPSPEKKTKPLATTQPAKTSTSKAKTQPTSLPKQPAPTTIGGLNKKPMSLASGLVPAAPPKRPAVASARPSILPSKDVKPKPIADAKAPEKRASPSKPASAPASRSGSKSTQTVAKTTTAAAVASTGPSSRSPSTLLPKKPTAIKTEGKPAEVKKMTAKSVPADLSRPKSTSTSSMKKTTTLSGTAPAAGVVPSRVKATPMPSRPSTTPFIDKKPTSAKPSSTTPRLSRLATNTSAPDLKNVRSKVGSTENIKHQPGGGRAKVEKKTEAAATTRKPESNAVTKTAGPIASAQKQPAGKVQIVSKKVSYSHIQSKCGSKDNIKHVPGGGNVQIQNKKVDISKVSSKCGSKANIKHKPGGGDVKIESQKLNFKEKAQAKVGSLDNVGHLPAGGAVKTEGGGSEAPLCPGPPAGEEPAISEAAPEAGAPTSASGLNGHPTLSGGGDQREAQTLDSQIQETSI
UniProt Q9Y4K4, sequence (Q9Y4K4 whole entry, looked up): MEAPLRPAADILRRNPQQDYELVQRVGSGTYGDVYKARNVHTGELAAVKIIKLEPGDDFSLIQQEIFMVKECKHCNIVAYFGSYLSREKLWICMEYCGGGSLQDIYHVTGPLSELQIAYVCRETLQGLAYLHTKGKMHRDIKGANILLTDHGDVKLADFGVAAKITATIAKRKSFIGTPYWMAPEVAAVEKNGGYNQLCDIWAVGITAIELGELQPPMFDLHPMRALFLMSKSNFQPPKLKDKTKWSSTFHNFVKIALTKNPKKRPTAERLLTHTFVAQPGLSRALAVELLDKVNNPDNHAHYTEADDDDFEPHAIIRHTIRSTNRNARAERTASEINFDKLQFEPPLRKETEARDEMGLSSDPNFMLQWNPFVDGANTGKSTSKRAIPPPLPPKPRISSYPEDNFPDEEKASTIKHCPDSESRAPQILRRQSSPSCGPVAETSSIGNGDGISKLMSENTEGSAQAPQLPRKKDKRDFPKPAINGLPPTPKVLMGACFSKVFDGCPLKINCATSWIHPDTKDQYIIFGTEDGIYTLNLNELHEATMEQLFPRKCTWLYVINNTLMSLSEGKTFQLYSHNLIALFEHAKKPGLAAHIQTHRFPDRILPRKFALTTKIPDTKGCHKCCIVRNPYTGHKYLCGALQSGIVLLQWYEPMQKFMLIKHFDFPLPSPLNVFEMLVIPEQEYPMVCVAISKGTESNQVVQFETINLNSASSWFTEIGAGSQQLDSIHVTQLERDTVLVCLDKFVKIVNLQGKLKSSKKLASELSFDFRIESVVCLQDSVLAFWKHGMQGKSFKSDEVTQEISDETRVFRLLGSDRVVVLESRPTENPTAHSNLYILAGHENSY
UniProt Q13163, sequence (Q13163 whole entry, looked up): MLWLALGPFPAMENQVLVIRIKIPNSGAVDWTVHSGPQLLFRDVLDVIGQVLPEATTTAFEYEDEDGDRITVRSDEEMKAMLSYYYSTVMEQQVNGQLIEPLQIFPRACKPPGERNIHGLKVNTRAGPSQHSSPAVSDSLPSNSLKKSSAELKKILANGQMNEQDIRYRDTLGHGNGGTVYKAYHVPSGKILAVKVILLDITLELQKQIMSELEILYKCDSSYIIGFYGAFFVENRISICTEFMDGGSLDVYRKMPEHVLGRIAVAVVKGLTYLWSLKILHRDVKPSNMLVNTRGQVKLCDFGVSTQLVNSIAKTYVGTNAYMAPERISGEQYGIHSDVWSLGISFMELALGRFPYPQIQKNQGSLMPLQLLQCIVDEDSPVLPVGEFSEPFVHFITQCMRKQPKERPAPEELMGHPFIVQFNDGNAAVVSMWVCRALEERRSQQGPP
UniProt Q2M2Z5, sequence (Q2M2Z5 whole entry, looked up): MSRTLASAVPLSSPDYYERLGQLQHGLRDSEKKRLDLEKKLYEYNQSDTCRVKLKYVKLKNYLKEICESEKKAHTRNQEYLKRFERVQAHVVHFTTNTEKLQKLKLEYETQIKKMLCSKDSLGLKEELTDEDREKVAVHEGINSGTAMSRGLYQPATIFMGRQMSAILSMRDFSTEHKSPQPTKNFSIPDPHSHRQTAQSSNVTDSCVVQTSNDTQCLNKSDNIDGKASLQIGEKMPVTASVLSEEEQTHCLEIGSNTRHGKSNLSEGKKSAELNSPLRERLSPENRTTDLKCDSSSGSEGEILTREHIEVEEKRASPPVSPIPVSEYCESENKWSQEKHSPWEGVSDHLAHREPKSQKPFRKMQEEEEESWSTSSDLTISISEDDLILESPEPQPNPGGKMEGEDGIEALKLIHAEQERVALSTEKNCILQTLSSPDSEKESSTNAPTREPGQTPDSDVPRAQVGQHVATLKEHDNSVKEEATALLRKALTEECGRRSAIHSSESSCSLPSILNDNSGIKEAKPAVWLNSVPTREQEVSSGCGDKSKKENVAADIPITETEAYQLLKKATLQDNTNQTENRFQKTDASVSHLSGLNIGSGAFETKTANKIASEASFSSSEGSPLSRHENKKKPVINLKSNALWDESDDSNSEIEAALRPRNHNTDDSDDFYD
UniProt Q6NUT3, sequence (Q6NUT3 whole entry, looked up): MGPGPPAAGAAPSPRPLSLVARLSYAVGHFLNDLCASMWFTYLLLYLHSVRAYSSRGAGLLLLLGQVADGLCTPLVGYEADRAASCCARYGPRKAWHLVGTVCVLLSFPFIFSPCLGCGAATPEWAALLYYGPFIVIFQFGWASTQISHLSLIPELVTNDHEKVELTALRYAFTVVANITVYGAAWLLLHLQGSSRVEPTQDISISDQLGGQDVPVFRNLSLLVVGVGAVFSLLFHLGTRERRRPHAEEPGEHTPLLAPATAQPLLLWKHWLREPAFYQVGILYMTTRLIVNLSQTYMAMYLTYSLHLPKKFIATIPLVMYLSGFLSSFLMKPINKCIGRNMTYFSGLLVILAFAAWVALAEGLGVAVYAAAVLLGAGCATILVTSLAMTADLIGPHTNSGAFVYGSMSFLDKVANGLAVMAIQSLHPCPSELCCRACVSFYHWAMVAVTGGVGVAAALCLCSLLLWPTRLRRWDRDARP
UniProt Q8NHS3, sequence (Q8NHS3 whole entry, looked up): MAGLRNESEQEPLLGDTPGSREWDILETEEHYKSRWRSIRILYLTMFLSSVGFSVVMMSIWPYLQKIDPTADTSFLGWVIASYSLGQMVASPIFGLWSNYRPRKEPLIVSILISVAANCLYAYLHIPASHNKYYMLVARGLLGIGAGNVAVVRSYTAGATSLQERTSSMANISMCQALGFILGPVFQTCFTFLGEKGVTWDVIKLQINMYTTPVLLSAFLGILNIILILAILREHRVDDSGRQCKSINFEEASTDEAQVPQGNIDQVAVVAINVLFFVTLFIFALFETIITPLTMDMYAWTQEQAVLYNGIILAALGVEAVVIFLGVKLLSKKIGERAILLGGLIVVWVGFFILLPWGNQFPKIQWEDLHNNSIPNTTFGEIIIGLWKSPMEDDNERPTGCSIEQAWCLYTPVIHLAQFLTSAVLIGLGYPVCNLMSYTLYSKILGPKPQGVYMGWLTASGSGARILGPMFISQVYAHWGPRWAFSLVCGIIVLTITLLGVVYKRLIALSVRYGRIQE

| Target | log2 fold change [1] | log2 fold change [2] | log2 fold change [3] | log2 fold change [4] | log2 fold change [5] | log2 fold change [6] | log2 fold change [7] | log2 fold change [8] | log2 fold change [9] | log2 fold change [10] |
| --- | --- | --- | --- | --- | --- | --- | --- | --- | --- | --- |
| MED17 (UniProt Q9NVC6) | -0.02 | -0.004 | 0.028 | 0.119 | -0.067 | 0.007 | -0.042 | 0.109 | 0.022 | -0.049 |
| KMT2C isoform 3 (UniProt Q8NEZ4) | 0.013 |  | 0.021 | 0.022 | 0.134 | -0.106 | 0.063 | -0.048 |  | -0.235 |
| MAN2B2 (UniProt Q9Y2E5) | 0.051 | -0.014 | 0.055 |  | 0.094 |  | -0.044 | 0.004 | 0.017 | -0.147 |
| MARCHF3 (UniProt Q86UD3) | 0.243 |  | 0.029 |  |  |  |  |  |  |  |
| LPGAT1 (UniProt Q92604) | -0.01 | -0.101 | 0.073 | 0.015 | -0.02 |  | -0.088 | 0.16 | -0.038 | -0.237 |
| MAPK14 (UniProt Q16539) | 0.023 | -0.062 |  | 0.018 | -0.129 | -0.099 | -0.066 | 0.015 |  | -0.069 |
| MED12 isoform 2 (UniProt Q93074) | -0.088 | -0.088 | 0.207 |  | 0.068 | -0.009 | 0.012 | 0.048 | 0.095 | -0.117 |
| MED25 isoform 3 (UniProt Q71SY5) | 0.061 | 0.021 |  | 0 | 0.061 | 0.19 | 0.136 | 0.162 | 0.085 | -0.018 |
| MAML1 (UniProt Q92585) | -0.022 | 0.074 | 0.053 | -0.056 |  |  |  |  | -0.038 | -0.006 |
| ING5 (UniProt Q8WYH8) |  | -0.36 |  | -0.018 |  |  | -0.079 |  | -0.019 |  |
| MFSD12 isoform 3 (UniProt Q6NUT3) | 0.17 |  |  | -0.213 | 0.109 | -0.122 | 0.063 | 0.065 |  |  |
| MFSD8 (UniProt Q8NHS3) |  | -0.013 | 0.04 | -0.023 | -0.108 | -0.018 | 0.055 | -0.015 | 0.131 | -0.208 |
| LRRCC1 (UniProt Q9C099) |  |  |  |  | 0.09 |  | 0.006 | 0.013 |  | -0.301 |
| MAPRE3 isoform 2 (UniProt Q9UPY8) |  | 0.22 |  | 0.06 |  |  | -0.264 |  | 0.007 |  |
| MGRN1 isoform 2 (UniProt O60291) |  | -0.015 |  | 0.225 |  | 0.06 | -0.136 |  | 0.012 | -0.225 |
| KIF21A (UniProt H0YI78) |  |  |  |  |  |  |  |  |  | -0.041 |
| LDLRAP1 (UniProt Q5SW96) |  | 0.004 |  |  |  |  |  |  | 0.18 | -0.088 |
| ITM2C (UniProt Q9NQX7) | 0.117 |  | 0.239 | 0.137 | -0.034 | 0.083 |  | 0.011 |  | 0.051 |
| LIN52 (UniProt Q52LA3) |  |  |  |  | -0.087 |  |  | -0.059 |  |  |
| MCOLN3 (UniProt Q8TDD5) |  |  |  |  |  | 0.022 | -0.112 |  |  | -0.255 |
| KXD1 (UniProt Q9BQD3) |  |  | 0.118 | -0.009 | 0.067 | -0.156 | -0.046 | 0.012 |  | -0.078 |
| MAP4 isoform 5 (UniProt P27816) | 0.096 |  | -0.159 |  |  |  |  |  |  | -0.042 |

| Target | log2 fold change [1] | log2 fold change [2] | log2 fold change [3] | log2 fold change [4] | log2 fold change [5] | log2 fold change [6] | log2 fold change [7] | log2 fold change [8] | log2 fold change [9] | log2 fold change [10] |
| --- | --- | --- | --- | --- | --- | --- | --- | --- | --- | --- |
| ITPRID2 (UniProt P28290) |  | -0.201 | 0.229 |  |  |  |  |  | -0.056 | -0.035 |
| MAGED1 isoform 2 (UniProt Q9Y5V3) | -0.012 |  | 0.096 | 0.205 | 0.05 |  |  | -0.008 |  |  |
| IGFBP6 (UniProt P24592) |  |  |  | -0.035 | 0.063 |  |  | 0.14 |  | -0.712 (active) |
| LEPROT (UniProt O15243) |  |  | -0.149 | 0.083 | 0.045 | 0.081 | 0.003 | -0.026 |  |  |
| IKZF1 (UniProt R9R4D9) |  | 0.028 |  | -0.078 | 0.042 | 0.244 | -0.066 | -0.12 | 0.235 |  |
| LAPTM4B (UniProt Q86VI4) | 0.012 |  |  |  |  | 0 |  |  |  |  |
| MAP4K2 (UniProt Q12851) | -0.032 |  |  | -0.129 |  |  | 0.158 |  | -0.091 |  |
| LMBRD1 (UniProt Q9NUN5) | -0.003 |  | 0.111 | -0.14 | -0.037 | -0.137 | -0.083 | -0.031 |  | -0.61 (active) |
| KIZ (UniProt Q2M2Z5) |  | -0.032 |  | -0.115 |  | 0.063 |  |  | 0.071 | -0.047 |
| MAP4K5 (UniProt Q9Y4K4) | 0.019 |  | 0.072 | 0.24 |  | -0.067 | -0.088 |  | -0.064 | -0.045 |
| KMT5A (UniProt Q9NQR1) | 0.018 |  |  |  |  | 0.038 |  |  |  |  |
| MFSD1 isoform 6 (UniProt Q9H3U5) | 0.035 |  | 0.076 | -0.03 |  | -0.077 | 0.041 |  |  | -0.367 (active) |
| LRRFIP1 isoform 4 (UniProt Q32MZ4) |  | 0.012 | 0.175 | 0.59 | 0.025 | 0.548 |  | -0.025 | -0.016 |  |
| MAGEA8 (UniProt P43361) |  | -0.003 |  | 0.134 | -0.082 | -0.472 (active) | -0.007 | -0.002 | 0.037 | -0.034 |
| KIF13A isoform 4 (UniProt Q9H1H9) | -0.363 |  |  | -0.019 |  |  |  |  |  |  |
| LMNA isoform 2 (UniProt P02545) |  |  |  |  |  |  | 0.357 |  |  |  |
| MAP2K5 (UniProt Q13163) |  | -0.012 |  | 0.072 | -0.049 |  |  | -0.171 | 0.053 | 0.123 |
| MFAP3 (UniProt P55082) | -0.012 |  | 0.045 |  | 0.083 |  | 0.009 | 0.003 |  |  |
| LAMP2 isoform 2 (UniProt P13473) |  | -0.424 (active) | 0.119 | -0.051 | 0.344 (active) | 0.066 | -0.071 | 0.011 | 0.002 |  |
| LSR isoform 3 (UniProt Q86X29) | 0.052 |  |  | -0.138 | 0.179 |  | -0.324 | -0.118 |  |  |
| MAPK7 (UniProt Q13164) |  | 0.773 (active) | 0.03 |  |  | 0.304 |  |  | 0.057 |  |
| IKZF1 isoform 2 (UniProt Q13422) | 0.081 |  |  | 0.059 |  |  | 0.055 |  |  | -0.034 |

— the supplement of paper PMC10849652
